In all, about 39,000 compounds went through this assay and about 1,500 (3.8%) were called active. Many of the other results were omitted from the sample, so actives are more common in it than they were.
Test system: HSkMC (human skeletal muscle cells)
Assay: cytotoxicity call (relative viability < 0.9)
Details: 10 µM

Compound	cytotoxicity call
C=CC[C@@H](CC(=O)N(CCO)Cc1ccccc1)C(=O)N[C@@H](COC(=O)[C@@H](CC=C)CC(=O)OC(C)(C)C)Cc1c[nH]c2ccccc12	inactive
C=C(CO)C(=O)O[C@H]1C[C@@]2(C)OC(=O)/C(=C/C)[C@]2(O)CC[C@@]2(C)CC(=O)[C@]1(C(=C)C(=O)OC)O2	inactive
O=C(NC1CCCCCCC1)c1ccccc1-c1ccccc1	inactive
C[C@@H]1CN([C@H](C)CO)C(=O)c2cc(NC(=O)Cc3cn(C)c4ccccc34)ccc2O[C@H]1CN(C)Cc1ccc(-c2ccccc2)cc1	inactive
COc1ccc(NC(=O)Nc2ccc3c(c2)CC(=O)N([C@H](C)CO)C[C@@H](C)[C@H](CN(C)Cc2ccc(Oc4ccccc4)cc2)O3)cc1	inactive
C[C@@H]1CCCCO[C@@H](CN(C)C(=O)Nc2ccccc2)[C@H](C)CN([C@H](C)CO)C(=O)c2cc(NC(=O)CCC(F)(F)F)ccc2O1	inactive
C[C@@H]1CN([C@H](C)CO)C(=O)c2c(c3ccccc3n2C)-c2ccccc2CO[C@H]1CN(C)Cc1ccccc1C(F)(F)F	active
COc1ccc(NC(=O)Nc2ccc3c(c2)C(=O)N([C@H](C)CO)C[C@@H](C)[C@H](CN(C)Cc2ccc(Cl)c(Cl)c2)OCCCC[C@@H](C)O3)cc1	active
C[C@@H]1CN([C@H](C)CO)C(=O)Cc2cc(NC(=O)NC3CCCCC3)ccc2O[C@H]1CN(C)Cc1ccc(Cl)c(Cl)c1	active
C[C@H](CO)N1C[C@H](C)[C@H](CN(C)S(=O)(=O)c2cccs2)Oc2c(NS(=O)(=O)c3cn(C)cn3)cccc2C1=O	inactive
C[C@H]1CN([C@@H](C)CO)S(=O)(=O)c2ccc(C#Cc3ccncc3)cc2O[C@@H]1CN(C)C(=O)C1CCCCC1	inactive
C[C@@H]1CCCCO[C@H](CN(C)Cc2ccc(Cl)c(Cl)c2)[C@@H](C)CN([C@H](C)CO)C(=O)c2cc(NC(=O)c3ccccc3)ccc2O1	inactive
COc1ccccc1C#Cc1ccc2c(c1)O[C@@H](CN(C)Cc1ccncc1)[C@@H](C)CN([C@H](C)CO)S2(=O)=O	inactive
Cn1cc(-c2ccno2)c(C(=O)O)n1	inactive
Cc1cccnc1[C@@H](NC(=O)C1CCN(CCOc2ccc(Cl)cc2Cl)CC1)c1ccc(Cl)cc1	inactive
C[C@@H]1O[C@@H](O[C@H]2[C@H](O[C@H]3[C@H](O)[C@@H](C(=O)O)O[C@@H](O[C@H]4CC[C@]5(C)[C@H]6CC[C@]78OC[C@@]9(CCC(C)(C)C[C@@H]97)[C@H](O)C[C@@]8(C)[C@]6(C)CC[C@H]5C4(C)C)[C@@H]3OC3O[C@H](CO)[C@@H](O)[C@H](O)[C@H]3O)O[C@H](CO)[C@H](O)[C@@H]2O)[C@H](O)[C@H](O)[C@H]1O (some centres undefined)	active
C[C@@H]1CN([C@@H](C)CO)C(=O)c2cc(NC(=O)CCC(F)(F)F)ccc2O[C@@H](C)CCCCO[C@@H]1CN(C)C(=O)Nc1ccc(C(F)(F)F)cc1	inactive
CC(C)CC(NC(=O)C(C)NC(=O)CNC(=O)C(NC=O)C(C)C)C(=O)NC(C)C(=O)NC(C(=O)NC(C(=O)NC(C(=O)NC(Cc1c[nH]c2ccccc12)C(=O)NC(CC(C)C)C(=O)NC(Cc1c[nH]c2ccccc12)C(=O)NC(CC(C)C)C(=O)NC(Cc1c[nH]c2ccccc12)C(=O)NC(CC(C)C)C(=O)NC(Cc1c[nH]c2ccccc12)C(=O)NCCO)C(C)C)C(C)C)C(C)C (centres undefined) [GRAMICIDIN (gramicidin A shown) ]	active
CC(C)[Si](C#C[Si](C(C)C)(C(C)C)C(C)C)(O[C@H](C)c1cn([C@H](C)c2ccccc2)nn1)C(C)C	inactive
C[C@H]1CCCCO[C@H](CN(C)Cc2ccc3c(c2)OCO3)[C@@H](C)CN([C@@H](C)CO)C(=O)c2cc(NC(=O)Nc3cccc4ccccc34)ccc2O1	inactive

Compound	cytotoxicity call
C[C@H]1CN([C@@H](C)CO)C(=O)c2cc(NC(=O)C3CC3)ccc2O[C@H]1CN(C)Cc1ccc(Oc2ccccc2)cc1	inactive
C[C@@H]1CN([C@@H](C)CO)C(=O)c2cc(NC(=O)CCCN(C)C)ccc2O[C@H]1CN(C)Cc1ccc(C(=O)O)cc1	inactive
COCC#Cc1ccc2c(c1)O[C@H](CN(C)C(=O)c1ccccc1)[C@@H](C)CN([C@@H](C)CO)S2(=O)=O	inactive
C[C@@H]1CN([C@@H](C)CO)C(=O)c2cccc(NC(=O)Nc3ccc(F)cc3)c2O[C@@H]1CN(C)C(=O)Nc1ccc(C(F)(F)F)cc1	inactive
COc1cc(C2c3cc4c(cc3C(OC3OC5COC(C)OC5C(O)C3O)C3COC(=O)C23)OCO4)cc(OC)c1O (centres undefined)	inactive
C[C@H]1CN([C@@H](C)CO)S(=O)(=O)c2ccc(Br)cc2O[C@@H]1CN(C)Cc1cccc(F)c1	inactive
CC[C@@H](C)[C@H]1O[C@@]2(CC[C@@H]1C)C[C@H]1C[C@@H](CC=C(C)[C@@H](O[C@H]3C[C@@H](OC)[C@@H](O[C@H]4C[C@@H](OC)[C@@H](O)[C@@H](C)O4)[C@@H](C)O3)[C@@H](C)C=CC=C3CO[C@H]4[C@@H](O)C(C)=C[C@@H](C(=O)O1)[C@]34O)O2.CO[C@H]1C[C@@H](O[C@@H]2[C@@H](OC)C[C@@H](O[C@@H]3C(C)=CC[C@@H]4C[C@@H](C[C@@]5(CC[C@@H](C)[C@H](C(C)C)O5)O4)OC(=O)[C@@H]4C=C(C)[C@H](O)[C@@H]5OCC(=CC=C[C@@H]3C)[C@@]45O)O[C@@H]2C)O[C@@H](C)[C@@H]1O	active
C[C@H]1CN([C@@H](C)CO)C(=O)c2cccc(NC(=O)Nc3ccc4c(c3)OCO4)c2O[C@H]1CN(C)S(=O)(=O)c1cn(C)cn1	inactive
C[C@@H]1CCCCO[C@@H](CN(C)CC2CCCCC2)[C@@H](C)CN([C@@H](C)CO)C(=O)c2cc(NC(=O)CCCN(C)C)ccc2O1	inactive
C[C@H]1CN([C@@H](C)CO)C(=O)c2cc(NC(=O)C3CC3)ccc2O[C@H]1CN(C)S(=O)(=O)c1ccc(Cl)cc1	inactive
O=C(C[C@@H]1CC[C@@H](NC(=O)c2cnccn2)[C@H](CO)O1)NCc1ccccc1F	inactive
C[C@@H](O)C#Cc1ccc2c(c1)O[C@H](CN(C)C(=O)C1CCCCC1)[C@@H](C)CN([C@@H](C)CO)S2(=O)=O	inactive
O=C1Nc2ccc(I)cc2C1=Cc1cc(Br)c(O)c(Br)c1	active
CCCNC(=O)N1C[C@H](O)COC[C@@H]2O[C@@H](CC(=O)NCc3ccncn3)CC[C@H]21	inactive
C[C@H]1CN([C@@H](C)CO)C(=O)c2cc(NC(=O)Nc3cccc4ccccc34)ccc2O[C@H]1CN(C)Cc1ccc(C(F)(F)F)cc1	active
COc1ccc(NC(=O)Nc2ccc3c(c2)CC(=O)N([C@H](C)CO)C[C@@H](C)[C@@H](CN(C)Cc2ccc(C(F)(F)F)cc2)O3)cc1	active
C[C@H]1CCCCO[C@H](CN(C)CC2CCCCC2)[C@@H](C)CN([C@@H](C)CO)C(=O)c2cc(NC(=O)Nc3ccccc3)ccc2O1	inactive
C[C@@H]1CN([C@H](C)CO)C(=O)CCCn2nncc2CO[C@@H]1CN(C)Cc1cccc2c1OCCCO2	inactive
C[C@H]1CCCCO[C@H](CN(C)C(=O)Nc2ccc(F)cc2)[C@@H](C)CN([C@@H](C)CO)C(=O)c2cc(NC(=O)CCC(F)(F)F)ccc2O1	inactive

From the antibiotic and cytotoxicity screens of Wong et al. (2023)
